The values below come from PubChem BioAssay (NCI).

Molecules are shown by their SMILES. About 79,000 compounds went through this panel and 15% of them were active in at least one assay; those are over-represented in the sample as a whole. A number with no mark means an inactive call. Active and inactive are the calls of the source. Rule as the data show it: active = growth inhibition above about 70%; inactive = the rest.

This test in a line: NCI Yeast Anticancer Drug Screen. Data for the wt2 strain (AID 169).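 Also: 0% = growth of vehicle-treated yeast cultures.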 The conditions noted are these: S. cerevisiae wt2 strain growth inhibition, hits give high values. As to the method:
Growth inhibition of yeast strains with defined genetic alterations is measured as a screen for potential anti-cancer activity. Selected strains with alterations in DNA damage repair or cell cycle control were exposed to compounds and growth inhibition was measured relative to vehicle treated controls. The strain used in this assay is wt2

As for `BrC1C2CCC3OC3C12` (stereo not given), the growth inhibition (at 1.2 µM) was -1%; the growth inhibition (at 3.7 µM) was 2%; the growth inhibition (at 11.0 µM) is 98% (active); the growth inhibition (at 33.0 µM) is 99% (active); the growth inhibition (at 100.0 µM) was 99% (active).
With `N#CC1OB(O)c2ccccc21` (stereo not given), the growth inhibition is 0% (at 1.2 µM); 0% (at 3.7 µM); -1% (at 11.0 µM); -2% (at 33.0 µM); -2% (at 100.0 µM).
For the molecule `O=[N+]([O-])c1ccc(C(c2c[nH]c3ccccc23)c2c[nH]c3ccccc23)cc1`, the growth inhibition was 9% (at 1.2 µM); 98% (active) (at 3.7 µM); 97% (active) (at 11.0 µM); 94% (active) (at 33.0 µM); 88% (active) (at 100.0 µM).
Taken in the same sequence, the figures for `O=c1[nH]c2c([N+](=O)[O-])cccc2c2ccccc12` were -2%, 6%, -1%, 12% and 84% (active).
Taken in the same sequence, the figures for `C=CC(C)(C)N1C(=O)C(C(C)=O)=C(O)C1Cc1c[nH]c2ccccc12` (stereo not given) were -1%, -1%, -1%, 16% and 92% (active).
Taken in the same sequence, the figures for `O=C1NC(c2cccc(OCc3ccccc3)c2)Nc2ccccc21` (stereo not given) were -5%, -11%, -7%, -14% and 3%.
Turning to `[N-]=[N+]=NC1(c2ccccc2)C(=O)Nc2ccccc2C1=O` (stereo not given), the growth inhibition reads like this: (at 1.2 µM) -3%; (at 3.7 µM) -2%; (at 11.0 µM) 1%; (at 33.0 µM) 13%; (at 100.0 µM) 22%.
Taken in the same sequence, the figures for `O=C(C#Cc1ccccc1)/C=C/c1ccccc1` were -21%, -5%, 13%, 91% (active) and 97% (active).
